Test results published in PubChem BioAssay AID1159580 (chemical genetic matrix, 2015).
Among all 5,500 compounds or so, about 2,000 (36%) were called active. Not shown: some 18% with an inconclusive outcome. Cut-off read from the data, not from the text of the source: active = normalized growth mostly below about 0.91 (no sharp cut-off); inconclusive = no clear call, values can overlap the other calls; inactive = mostly above about 0.92. The list shows a part of the results.

Assay: chemical genetic growth profiling, strain panel (AID 1159580);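 note: tested at 20 µM; growth read once vehicle control cultures reached saturation at 30 °C; 1 = growth at the plate median or of vehicle wells; lower values mean less growth of the strain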
Settings: growth OD

Measured: normalized growth

CCCCN1CCCCC1C(=O)Nc1c(C)cccc1C (configuration not stated)
inactive: S. cerevisiae deletion strains, locus YJR075W, strain HOC1, hits give low values 1 | S. cerevisiae deletion strains, locus YKL009W, strain mrt4, hits give low values 1.01 | S. cerevisiae deletion strains, locus YKL068W, hits give low values 0.991 | S. cerevisiae deletion strains, locus YKL085W, strain MDH1 (second series), hits give low values 1 | S. cerevisiae deletion strains, locus YKL085W, strain MDH1, hits give low values 1 | S. cerevisiae deletion strains, locus YKL160W, strain elf1, hits give low values 0.992 | S. cerevisiae deletion strains, locus YKL190W, strain CNB1, hits give low values 1.01 | S. cerevisiae deletion strains, locus YKR001C, strain vps1, hits give low values 1.01 | S. cerevisiae deletion strains, locus YKR026C, strain gcn3, hits give low values 0.997 | S. cerevisiae deletion strains, locus YKR091W, strain srl3, hits give low values 0.982 | S. cerevisiae deletion strains, locus YLL001W, strain dnm1, hits give low values 0.991 | S. cerevisiae deletion strains, locus YLL026W, hits give low values 0.998 | S. cerevisiae deletion strains, locus YLL041C, strain sdh2, hits give low values 0.991 | S. cerevisiae deletion strains, locus YLR027C, strain aat2, hits give low values 0.991 | S. cerevisiae deletion strains, locus YLR039C, strain RIC1, hits give low values 1.01 | S. cerevisiae deletion strains, locus YLR058C, strain SHM2, hits give low values 1.01 | S. cerevisiae deletion strains, locus YLR102C, strain apc9, hits give low values 0.994 | S. cerevisiae deletion strains, locus YLR113W, strain HOG1, hits give low values 0.991 | S. cerevisiae deletion strains, locus YLR221C, strain rsa3, hits give low values 0.996 | S. cerevisiae deletion strains, locus YLR258W, strain gsy2, hits give low values 0.992 | S. cerevisiae deletion strains, locus YLR262C, strain YPT6 (second series), hits give low values 0.998 | S. cerevisiae deletion strains, locus YLR262C, strain YPT6, hits give low values 1.06 | S. cerevisiae deletion strains, locus YLR268W, strain sec22, hits give low values 0.943 | S. cerevisiae deletion strains, locus YLR320W, strain mms22, hits give low values 1.01 | S. cerevisiae deletion strains, locus YLR330W, strain CHS5, hits give low values 1.01 | S. cerevisiae deletion strains, locus YLR342W, strain FKS1 (second series), hits give low values 1.03 | S. cerevisiae deletion strains, locus YLR342W, strain FKS1, hits give low values 0.973 | S. cerevisiae deletion strains, locus YLR357W, strain rsc2, hits give low values 0.982 | S. cerevisiae deletion strains, locus YLR370C, strain arc18, hits give low values 0.998 | S. cerevisiae deletion strains, locus YLR371W, strain rom2, hits give low values 0.99 | S. cerevisiae deletion strains, locus YLR384C, strain iki3, hits give low values 0.997 | S. cerevisiae deletion strains, locus YLR418C, strain cdc73, hits give low values 0.993 | S. cerevisiae deletion strains, locus YML016C, strain PPZ1, hits give low values 1.02 | S. cerevisiae deletion strains, locus YML032C, strain rad52, hits give low values 0.982 | S. cerevisiae deletion strains, locus YML120C, strain ndi1, hits give low values 0.973 | S. cerevisiae deletion strains, locus YML124C, strain tub3, hits give low values 0.993 | S. cerevisiae deletion strains, locus YMR058W, strain fet3, hits give low values 0.979 | S. cerevisiae deletion strains, locus YMR078C, strain ctf18, hits give low values 0.99 | S. cerevisiae deletion strains, locus YMR125W, strain sto1, hits give low values 0.982 | S. cerevisiae deletion strains, locus YMR129W, hits give low values 0.992 | S. cerevisiae deletion strains, locus YMR205C, strain PFK2, hits give low values 1.01 | S. cerevisiae deletion strains, locus YMR223W, strain ubp8, hits give low values 1.01 | S. cerevisiae deletion strains, locus YMR231W, strain pep5, hits give low values 0.996 | S. cerevisiae deletion strains, locus YMR263W, strain SAP30, hits give low values 1.01 | S. cerevisiae deletion strains, locus YMR307W, strain GAS1, hits give low values 1.05 | S. cerevisiae deletion strains, locus YNL067W, strain RPL9B, hits give low values 1.01 | S. cerevisiae deletion strains, locus YNL071W, strain lat1, hits give low values 0.984 | S. cerevisiae deletion strains, locus YNL128W, strain TEP1, hits give low values 1.02 | S. cerevisiae deletion strains, locus YNL153C, strain GIM3, hits give low values 1.01 | S. cerevisiae deletion strains, locus YNL183C, strain NPR1, hits give low values 0.948 | S. cerevisiae deletion strains, locus YNL209W, strain ssb2, hits give low values 0.976 | S. cerevisiae deletion strains, locus YNL233W, strain BNI4, hits give low values 1 | S. cerevisiae deletion strains, locus YNL248C, strain rpa49, hits give low values 0.959 | S. cerevisiae deletion strains, locus YNL250W, strain rad50, hits give low values 1 | S. cerevisiae deletion strains, locus YNL271C, strain bni1, hits give low values 0.985 | S. cerevisiae deletion strains, locus YNL298W, strain CLA4, hits give low values 1 | S. cerevisiae deletion strains, locus YNL307C, strain MCK1, hits give low values 0.993 | S. cerevisiae deletion strains, locus YNL322C, strain KRE1 (second series), hits give low values 0.986 | S. cerevisiae deletion strains, locus YNL322C, strain KRE1, hits give low values 1.01 | S. cerevisiae deletion strains, locus YNR049C, strain mso1, hits give low values 0.993 | S. cerevisiae deletion strains, locus YNR052C, strain pop2, hits give low values 0.99 | S. cerevisiae deletion strains, locus YOL006C, strain TOP1, hits give low values 1.02 | S. cerevisiae deletion strains, locus YOL012C, strain htz1 0.897 | S. cerevisiae deletion strains, locus YOL147C, strain pex11, hits give low values 0.987 | S. cerevisiae deletion strains, locus YOR001W, strain rrp6, hits give low values 0.991 | S. cerevisiae deletion strains, locus YOR061W, strain CKA2, hits give low values 1.02 | S. cerevisiae deletion strains, locus YOR069W, strain VPS5, hits give low values 1.01 | S. cerevisiae deletion strains, locus YOR070C, strain gyp1, hits give low values 0.996 | S. cerevisiae deletion strains, locus YOR080W, strain dia2, hits give low values 0.979 | S. cerevisiae deletion strains, locus YOR083W, strain WHI5, hits give low values 1 | S. cerevisiae deletion strains, locus YOR106W, strain vam3, hits give low values 0.969 | S. cerevisiae deletion strains, locus YOR136W, strain idh2, hits give low values 0.993 | S. cerevisiae deletion strains, locus YOR144C, strain elg1, hits give low values 0.993 | S. cerevisiae deletion strains, locus YOR184W, strain ser1, hits give low values 0.986 | S. cerevisiae deletion strains, locus YOR231W, strain MKK1, hits give low values 0.974 | S. cerevisiae deletion strains, locus YOR265W, strain rbl2, hits give low values 0.987 | S. cerevisiae deletion strains, locus YOR270C, strain vph1, hits give low values 0.985 | S. cerevisiae deletion strains, locus YOR290C, strain snf2, hits give low values 0.977 | S. cerevisiae deletion strains, locus YOR316C, strain cot1, hits give low values 0.989 | S. cerevisiae deletion strains, locus YPL051W, strain arl3, hits give low values 0.998 | S. cerevisiae deletion strains, locus YPL055C, strain LGE1, hits give low values 1.03 | S. cerevisiae deletion strains, locus YPL078C, strain atp4, hits give low values 0.978 | S. cerevisiae deletion strains, locus YPL106C, strain sse1, hits give low values 0.962 | S. cerevisiae deletion strains, locus YPL240C, strain hsp82, hits give low values 0.982 | S. cerevisiae deletion strains, locus YPL241C, strain CIN2, hits give low values 1.01 | S. cerevisiae deletion strains, locus YPL256C, strain CLN2, hits give low values 0.958 | S. cerevisiae deletion strains, locus YPR119W, strain clb2, hits give low values 0.987 | S. cerevisiae deletion strains, locus YPR141C, strain kar3, hits give low values 0.985 | S. cerevisiae deletion strains, locus YPR163C, strain tif3, hits give low values 0.992 | S. cerevisiae deletion strains, locus YPR167C, strain met16, hits give low values 0.991 | S. cerevisiae deletion strains, strain wtn01, hits give low values 0.98 | S. cerevisiae strains, strain wild type, hits give low values 1.02
